According to PubChem BioAssay:
Activity calls are given as the source filed them. Unless noted, the rule behind the calls is not given here.

Experiments:
[1] = HepG2 liver cancer cell viability effects, profiling panel, resazurin fluorescence, 24 h, PK04 Diversity Set (AID 1172); details: higher = more signal
[2] = basal S. cerevisiae growth modulation, no modifier, primary screen, OD600, strain BY4716, 24 h, basal condition (AID 1173); details: OD600, 24 h, higher = more signal, called active from +8 up or from −8 down
[3] = MM1S myeloma cell viability, profiling panel, resazurin fluorescence, basal, 24 h, PK04 Diversity Set (AID 1174); details: higher = more signal, called active from +8 up or from −8 down;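 note: MM1S multiple myeloma cell line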
[4] = target: Dihydroorotate dehydrogenase (quinone), mitochondrial (Plasmodium falciparum (isolate 3D7)) (UniProt Q08210); test: PfDHODH enzyme inhibitors, primary screen, biochemical, C-terminal His tag, absorbance 600 nm (AID 1175); details: DCIP absorbance 600 nm, higher = more signal, called active from +8 up or from −8 down;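 note: recombinant parasite enzyme with a five histidine tag at its C terminus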
Sequence of Dihydroorotate dehydrogenase (quinone), mitochondrial (Plasmodium falciparum (isolate 3D7)) (Q08210 whole entry, looked up): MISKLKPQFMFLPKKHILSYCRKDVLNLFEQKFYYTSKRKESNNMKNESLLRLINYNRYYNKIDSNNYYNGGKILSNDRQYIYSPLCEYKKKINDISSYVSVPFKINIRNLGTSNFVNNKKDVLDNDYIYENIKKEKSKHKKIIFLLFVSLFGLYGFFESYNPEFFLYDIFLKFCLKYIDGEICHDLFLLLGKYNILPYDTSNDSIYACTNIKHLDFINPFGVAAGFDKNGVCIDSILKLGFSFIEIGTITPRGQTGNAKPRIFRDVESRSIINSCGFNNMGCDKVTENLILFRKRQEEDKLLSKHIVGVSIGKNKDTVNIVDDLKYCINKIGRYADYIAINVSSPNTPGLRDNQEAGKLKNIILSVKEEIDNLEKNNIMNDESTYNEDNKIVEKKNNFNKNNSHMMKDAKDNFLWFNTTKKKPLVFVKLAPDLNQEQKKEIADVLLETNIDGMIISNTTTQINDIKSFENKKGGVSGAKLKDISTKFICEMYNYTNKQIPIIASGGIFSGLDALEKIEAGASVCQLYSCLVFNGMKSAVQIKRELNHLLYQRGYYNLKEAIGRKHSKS

[5] = P. aeruginosa biofilm formation inhibitors, primary screen, strain PAO1, LB-PBS medium, absorbance 600 nm (AID 1176); details: P. aeruginosa PAO1 growth/biofilm, A600, 12 h; higher = more signal
[6] = S. cerevisiae RM11-1a growth modifiers, primary screen, strain RM11-1a, OD600, basal, 24 h (AID 1177); details: OD600, 24 h, higher = more signal, called active from +8 up or from −8 down;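 note: cultures grown under basal conditions with no added stressor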
[7] = E. coli acrAB mutant growth effects, primary screen, E. coli filamentation inducers, strain DRC39, OD650, 24 h (AID 1178); details: higher = more signal, called active from +8 up or from −8 down;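 note: growth measured as culture turbidity by optical density at 650 nm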
[8] = E. coli acrAB mutant growth effects, primary screen, E. coli filamentation inducers, strain DRC39, OD650, 48 h (AID 1179);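 note: screen aims at cell division blockers that make cells filament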; details: E. coli DRC39 delta-acrAB growth, higher = more signal, called active from +8 up or from −8 down
[9] = RPMI8226 myeloma cell viability, profiling panel, resazurin fluorescence, basal, 24 h, PK04 Diversity Set (AID 1180); details: higher = more signal;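 note: RPMI8826 multiple myeloma cell line at 5000 cells per well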
[10] = target: E3 ubiquitin-protein ligase XIAP (Homo sapiens) (UniProt P98170); test: XIAP binders, primary screen, biophysical, small-molecule microarray, fluorescence 635 nm (AID 1181); details: small-molecule microarray binding, higher = more signal;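 note: score merges 667 nm emission and signal to noise over triplicate slides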
Sequence of E3 ubiquitin-protein ligase XIAP (Homo sapiens) (P98170 whole entry, looked up): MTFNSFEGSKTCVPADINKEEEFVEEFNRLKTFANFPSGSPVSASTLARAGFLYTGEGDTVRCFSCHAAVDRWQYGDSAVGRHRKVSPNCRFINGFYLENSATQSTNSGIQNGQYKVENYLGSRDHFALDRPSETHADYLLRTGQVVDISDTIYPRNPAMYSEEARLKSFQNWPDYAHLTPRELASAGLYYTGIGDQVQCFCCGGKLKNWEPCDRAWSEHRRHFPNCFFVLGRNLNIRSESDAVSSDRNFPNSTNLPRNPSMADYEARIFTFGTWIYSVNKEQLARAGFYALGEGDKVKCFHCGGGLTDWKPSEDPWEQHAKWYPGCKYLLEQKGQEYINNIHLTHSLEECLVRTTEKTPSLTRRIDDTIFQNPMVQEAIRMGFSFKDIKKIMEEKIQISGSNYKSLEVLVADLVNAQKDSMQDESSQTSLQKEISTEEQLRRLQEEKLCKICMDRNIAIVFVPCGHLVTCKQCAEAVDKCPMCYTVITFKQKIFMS

[11] = tested on: XIP peptide (Xip251-270) binding; test: small-molecule binders of XIP peptide, primary screen, biochemical, small-molecule microarray, fluorescence 635/667 nm, 0.1 µg/mL protein (AID 1182); details: fluorescent protein binding, 635 nm, higher = more signal, called active from +8 up or from −8 down
XIP peptide (Xip251-270) = test: small-molecule binders of XIP peptide, primary screen, biochemical, small-molecule microarray, fluorescence 635/667 nm, 0.5 µg/mL protein (AID 1183); details: small-molecule microarray binding, fluorescence 635 nm; higher = more signal
[12] = Plasmodium falciparum growth inhibition, primary screen, strain 3D7, DAPI fluorescence, 100 nL (AID 1184);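 note: parasites grown inside human red blood cells in medium with human serum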; details: P. falciparum 3D7 growth, 3 d, higher = more signal
[13] = target: Homeobox protein Hox-A13 (Mus musculus) (UniProt Q62424); test: inhibitors of HoxA13-DNA binding, primary screen, biochemical, fluorescence polarization, labeled oligonucleotide (AID 1185); details: 15 min, higher = more signal, called active from +8 up or from −8 down
Sequence of Homeobox protein Hox-A13 (Mus musculus) (Q62424 whole entry, looked up): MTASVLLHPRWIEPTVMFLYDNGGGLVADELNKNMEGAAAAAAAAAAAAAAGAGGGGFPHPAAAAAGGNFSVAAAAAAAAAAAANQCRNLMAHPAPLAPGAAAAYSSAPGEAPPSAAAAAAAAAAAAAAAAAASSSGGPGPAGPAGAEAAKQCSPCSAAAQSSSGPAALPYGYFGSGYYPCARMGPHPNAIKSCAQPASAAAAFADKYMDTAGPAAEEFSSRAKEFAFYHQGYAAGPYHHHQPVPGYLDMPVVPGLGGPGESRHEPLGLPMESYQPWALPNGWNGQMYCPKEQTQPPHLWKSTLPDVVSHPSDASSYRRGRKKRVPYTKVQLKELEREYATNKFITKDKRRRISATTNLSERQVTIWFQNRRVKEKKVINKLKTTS

[14] = inhibitors of hydroxyurea-induced Chk1 phosphorylation, primary screen, imaging, HeLa, phospho-Chk1 antibody, percent positive cells (AID 1186); details: hydroxyurea-induced phospho-Chk1 immunofluorescence imaging, higher = more signal
[15] = inhibitors of hydroxyurea-induced Chk1 phosphorylation, primary screen, imaging, HeLa, phospho-Chk1 nuclear intensity (AID 1187); details: hydroxyurea-induced phospho-Chk1 immunofluorescence imaging, higher = more signal

| SMILES | z-score [1] | z-score [2] | z-score [3] | composite z-score [4] | z-score [5] | z-score [6] | z-score [7] | z-score [8] | z-score [9] | composite z-score [10] | composite z-score [11] | composite z-score (XIP peptide (Xip251-270)) | z-score [12] | z-score [13] | z-score [14] | z-score [15] |
| --- | --- | --- | --- | --- | --- | --- | --- | --- | --- | --- | --- | --- | --- | --- | --- | --- |
| COCCOC(=O)N1C(=O)[C@@]2(c3cc(C#CC4(O)CCCCCC4)ccc31)[C@H](C(=O)Nc1nc3ccccc3s1)[C@H]1C(=O)O[C@H](c3ccccc3)[C@H](c3ccccc3)N1[C@@H]2c1ccc(OCCO)cc1 | -0.0451 | 1.16 (inactive) | -0.584 (inactive) | 0.901 (inactive) | 2.69 (inactive) | 3 (inactive) | -0.451 (inactive) | -0.976 (inactive) | -0.523 | 0.0073 | -0.148 (inactive) | 0.712 | -1.71 | 0.447 (inactive) | -0.086 (inactive) | -0.0454 (inactive) |
| CCOc1ccc(N2C(=O)CSC2c2cccc([N+](=O)[O-])c2)cc1 (stereo not drawn) | 0.296 | 0.269 (inactive) | -0.0959 (inactive) | -0.274 (inactive) | -0.0902 (inactive) | 0.791 (inactive) | 0.754 (inactive) | 0.908 (inactive) | -0.0239 | -0.183 | 0.115 (inactive) | 0.193 | 0.268 | -0.0449 (inactive) | -0.139 (inactive) | -0.0398 (inactive) |
| O=C1NC(=O)C2C1C=CC(C(O)C1CC=CCC1)N2Nc1ccccn1 (stereo not drawn) | -1.16 | 1.05 (inactive) | -1.35 (inactive) | 1.07 (inactive) | 0.916 (inactive) | 0.636 (inactive) | -0.857 (inactive) | -0.0662 (inactive) | -1.57 | 0.0512 | 0.467 (inactive) | 0.362 | 0.45 | -0.315 (inactive) | 0.113 (inactive) | -0.22 (inactive) |
| [N-]=[N+]=Nc1ccccc1C[C@]1(C(=O)NCc2ccccc2)N=C(c2ccc(OCCCO)cc2)O[C@H]1c1ccccc1N=[N+]=[N-] | -1.17 | 0.371 (inactive) | -3.49 (inactive) | 0.535 (inactive) | 1.13 (inactive) | 0.879 (inactive) | -0.377 (inactive) | -0.0802 (inactive) | -2.83 | 0.0097 | -0.12 (inactive) | 0.681 | -2.32 | 0.69 (inactive) | -0.231 (inactive) | -0.741 (inactive) |
| COc1ccc([Si](C)(C)[C@H]2[C@H](CCO)O[C@@]3(C(=O)N(Cc4ccccc4)c4ccc(N5CCCCC5=O)cc43)[C@@H]2C)cc1 | -1.91 | 0.234 (inactive) | -2.66 (inactive) | -2.81 (inactive) | 1.51 (inactive) | 3.14 (inactive) | 0.663 (inactive) | 0.45 (inactive) | -3.46 | -0.0025 | 0.391 (inactive) | 0.686 | -1.67 | -5.2 (inactive) | -1.39 (inactive) | -0.713 (inactive) |
| CCOC(=O)C1=CC[C@H]2C(=O)N(c3ccccc3)C(=O)[C@@H]12 | 0.119 | 0.206 (inactive) | -0.811 (inactive) | 0.494 (inactive) | -0.417 (inactive) | -0.337 (inactive) | -0.809 (inactive) | -1.17 (inactive) | -0.0357 | 0.154 | 0.571 (inactive) | 0.903 | -0.55 | -3.98 (inactive) | 0.152 (inactive) | -0.177 (inactive) |
| COCCOC(=O)N1C(=O)[C@@]2(c3cc(C#CCCO)ccc31)[C@H](c1ccc(O)cc1)N1[C@H](c3ccccc3)[C@H](c3ccccc3)OC(=O)[C@H]1[C@@H]2C(=O)N1CCN(c2ncccn2)CC1 | 1.36 | 0.467 (inactive) | -0.0402 (inactive) | -0.235 (inactive) | 0.541 (inactive) | 0.035 (inactive) | -0.235 (inactive) | -0.62 (inactive) | 0.783 | 0.17 | 0.729 (inactive) | 0.831 | -1.13 | -2.37 (inactive) | -0.264 (inactive) | -0.0303 (inactive) |
| NCCCCCCNC(=O)[C@H]1C[C@H]2C(=O)N[C@@H](Cc3ccccc3)C(=O)N2[C@H]1c1cccc(OCCO)c1 | -2.77 | -0.669 (inactive) | 1.51 (inactive) | 1.18 (inactive) | -0.627 (inactive) | 0.262 (inactive) | 0.968 (inactive) | 0.846 (inactive) | 1.06 | 0.081 | 1.16 (inactive) | 0.834 | -0.516 | -3.36 (inactive) | -0.182 (inactive) | -0.25 (inactive) |
| COc1ccc([Si](C)(C)[C@H]2[C@H](CCn3cc([C@H](O)c4ccccc4)nn3)O[C@@]3(C(=O)N(C)c4ccccc43)[C@@H]2C)cc1 | 0.894 | 0.0785 (inactive) | -0.722 (inactive) | -0.778 (inactive) | 0.92 (inactive) | 1.01 (inactive) | 0.445 (inactive) | 0.416 (inactive) | -0.568 | 0.393 | 0.014 (inactive) | -0.325 | -1.52 | -6.41 (inactive) | -0.179 (inactive) | 0.36 (inactive) |
| O=C(O)C1N=C(c2ccc(OCCCO)cc2)N(c2ccccc2)O1 (stereo not drawn) | -0.0554 | 0.0427 (inactive) | -0.258 (inactive) | -0.928 (inactive) | -0.469 (inactive) | 0.0613 (inactive) | -0.351 (inactive) | 0.46 (inactive) | -0.219 | -0.22 | 1.77 (inactive) | 0.852 | -0.112 | -2.98 (inactive) | -0.259 (inactive) | -0.229 (inactive) |
| COCCOC(=O)N1C(=O)[C@@]2(c3ccccc31)[C@H](C(=O)N1CCc3cc(OC)c(OC)cc3C1)[C@H]1C(=O)O[C@H](c3ccccc3)[C@H](c3ccccc3)N1[C@@H]2c1ccc(O)cc1 | 0.349 | 0.296 (inactive) | 0.173 (inactive) | -0.974 (inactive) | 2.16 (inactive) | 1.13 (inactive) | -0.157 (inactive) | 0.549 (inactive) | -0.111 | 0.116 | 1.58 (inactive) | 0.807 | -0.45 | -1.34 (inactive) | -0.437 (inactive) | -0.469 (inactive) |
| CCCCCCCCCCC(O)C1C=CC2C(=O)NC(=O)C2N1Nc1ccc(Cl)cc1Cl (stereo not drawn) | -2.55 | -1.08 (inactive) | -1.76 (inactive) | 0.762 (inactive) | 0.201 (inactive) | 1.69 (inactive) | -0.801 (inactive) | -1.27 (inactive) | -1.51 | -0.102 | 3.34 (inactive) | -0.333 | -0.642 | -0.739 (inactive) | 0.387 (inactive) | 0.006 (inactive) |
| NCCCCCNC(=O)[C@H]1C[C@H]2C(=O)N3CCC[C@H]3C(=O)N2[C@H]1c1ccc(O)cc1 | -0.0962 | -0.0403 (inactive) | -0.225 (inactive) | -0.572 (inactive) | 0.174 (inactive) | -0.835 (inactive) | -0.363 (inactive) | -0.39 (inactive) | -0.485 | 0.247 | 0.705 (inactive) | 0.718 | -0.0006 | -2.09 (inactive) | -0.15 (inactive) | -0.265 (inactive) |
| COc1ccc(CCNC(=O)[C@@]2(C)c3ccccc3C(=O)N(c3ccc(C)cn3)[C@H]2c2ccc(CO)cc2)cc1 | 0.437 | -0.673 (inactive) | 0.978 (inactive) | -0.907 (inactive) | -0.301 (inactive) | 0.0798 (inactive) | 0.0083 (inactive) | 0.737 (inactive) | 0.933 | -0.0838 | 1.66 (inactive) | 0.639 | 1.36 | -1.58 (inactive) | 0.366 (inactive) | 0.822 (inactive) |
| CC(CO)N1C(=O)[C@@H]2C3C(=O)OCCC/C=C\[C@H]3OC23C=CCN(CCN2CCOCC2)C(=O)[C@@H]13 (stereo partly drawn) | -0.167 | -0.193 (inactive) | -0.72 (inactive) | -0.387 (inactive) | 0.053 (inactive) | -0.137 (inactive) | 0.218 (inactive) | 0.685 (inactive) | -0.784 | 1.01 | -0.134 (inactive) | -0.0838 | 0.339 | -4.25 (inactive) | -0.957 (inactive) | -1.88 (inactive) |
| CCCNC(=O)[C@@H]1c2ccccc2C(=O)N(Cc2ccccc2OC)[C@H]1c1ccc(CO)cc1 | -0.314 | -0.42 (inactive) | -1.32 (inactive) | -0.486 (inactive) | -0.0933 (inactive) | 0.262 (inactive) | 0.324 (inactive) | 0.285 (inactive) | -0.694 | -0.113 | 0.273 (inactive) | 0.85 | -1.54 | -3.2 (inactive) | -0.175 (inactive) | -0.0848 (inactive) |
| O=C1O[C@@H](c2ccccc2)[C@@H](c2ccccc2)N2[C@@H](c3ccccc3OCCO)[C@]3(C(=O)Nc4ccccc43)[C@@H](C(=O)O)[C@H]12 | -0.0985 | -2.46 (inactive) | 0.19 (inactive) | -0.487 (inactive) | 0.986 (inactive) | 0.324 (inactive) | -0.582 (inactive) | -0.76 (inactive) | 0.125 | 0.0755 | 1.14 (inactive) | 0.457 | -0.6 | -6.35 (inactive) | 0.405 (inactive) | 0.5 (inactive) |
| CCCC[C@H]1C[C@@H]1[C@@H]1N(P(=O)(c2ccccc2)c2ccccc2)C[C@@](O)(c2ccccc2)CC12CC2 | 2.63 | -0.763 (inactive) | 1.07 (inactive) | -0.244 (inactive) | 0.122 (inactive) | 0.781 (inactive) | -0.446 (inactive) | -0.412 (inactive) | -1.79 | 0.0447 | -0.0646 (inactive) | -0.0749 | -1.22 | -2.37 (inactive) | 0.0682 (inactive) | 0.228 (inactive) |
